# The sample as a whole holds a higher share of hits than the screen did.
# VACV Venus inh – vaccinia inhibition (Venus reporter). Potency, µM (titrated, usually from 36.5 µM), inactives show top-dose activity change, negative = inhibition, most hits filed as inhibitors. 330,000 tested, 0.46% active. AID 720580. Vaccinia virus Venus reporter expression, fluorescence; calls by dose curve; tested in A549 cells; further: potency means the concentration at half of the fitted maximal effect; on the % scale 0 is the no-effect control and ±100 the full control effect; nearly all actives have a fitted effect of over 30% in size
# Cycloheximide cs – affects cycloheximide protein synthesis inhibition readout, counter-screen | cell reporter, cycloheximide protein synthesis inhibition counterscreen | max response, % | 300,000 tested, 12% active; in the data active means max response mostly above about 13%, no sharp cut-off; inactive means mostly below about 14%; further: read at 38.3 µM for the half of the compounds with a filed dose; 0% is about no effect
# LASV entry inh – Lassa virus entry inhibition | Lassa virus pseudotype entry inhibition, cell reporter | Potency, µM (titrated, usually from 37.9 µM), for inactives: at the highest dose activity change, negative = inhibition, actives largely listed as inhibitors | 300,000 tested, 1.2% active | AID 540256; calls by dose curve; tested in HEK293 cells; further: potency means the concentration at half of the fitted maximal effect; on the % scale 0 is the no-effect control and ±100 the full control effect; nearly all actives have a fitted effect of over 50% in size
# VACV mCherry inh – vaccinia inhibition (mCherry reporter). Potency, µM (titrated, usually from 36.5 µM), without a hit: at the top dose activity change, negative = inhibition, hits mostly inhibitors. AID 720579. Vaccinia virus mCherry reporter infection, fluorescence. 310,000 tested, 0.63% active; calls by dose curve; tested in A549 cells; further: potency means the concentration at half of the fitted maximal effect; on the % scale 0 is the no-effect control and ±100 the full control effect; nearly all actives have a fitted effect of over 35% in size
# Shiga inhibitor – blocks Shiga toxin action in Vero cells | Vero cells, Shiga toxin protein synthesis inhibition reporter | inhibition, % at 38.7 µM | 290,000 tested, 9.2% active; in the data active means inhibition mostly above about 28%, no sharp cut-off; inactive means mostly below about 43%; further: 0% is about no effect
# Marburg entry inh – Marburg virus entry inhibition; Marburg virus pseudotyped entry inhibition, cell reporter; Potency, µM (highest dose often 37.8 µM), for inactives: at the top dose activity change, negative = inhibition, usual class: inhibitors; 300,000 tested, 1.8% active; calls by dose curve; tested in HEK293 cells; further: potency means the concentration at half of the fitted maximal effect; on the % scale 0 is the no-effect control and ±100 the full control effect
# Active calls of the source: *; i = inactive; ? = inconclusive; nt = no result shown; [ ] = another dose, or the depositor's remark.
SMILES,VACV Venus inh,Cycloheximide cs,LASV entry inh,VACV mCherry inh,Shiga inhibitor,Marburg entry inh
O=c1oc2cc(OCc3nn[nH]n3)ccc2c2c1CCCC2,nt,-1,13%,nt,12,-13%
CCOCCCNc1ncnc2c1[nH]c1ccccc12,?,13*,?,nt,-2,?
CN(C)C(=O)Nc1ccc(Oc2ccc(Cl)cc2)cc1,nt,20*,nt,nt,14,nt
CC(C)/C=N/Nc1nc(-c2ccc(Br)cc2)cs1,?,31*,6%,?,54*,?
Cc1cnc(NC(=O)CC2CCCC2)s1,-11%,49*,?,i,105*,-1%[46.1 µM]
CCn1ncc(/C=N\NC(=O)c2ccc3c(c2)c(C)c(C)n3Cc2ccccc2)c1C,-21%,-2,-34%,-27%,3,?
Cc1cc(C)n(CCc2nc(-c3cc4ccccc4o3)cs2)n1,0%,23,?,-14%,45,-27%
Cc1cc(NC(=O)c2noc3c2CCc2ccccc2-3)no1,5%,-2,nt,-15%,7,nt
O=C(Nc1ccc(Br)cc1)Nc1cnccn1,nt,22*,nt,nt,53*,nt
O=C(CCN1C(=O)/C(=C\C=C\c2ccccc2)SC1=S)Nc1ccc(C(=O)O)cc1,nt,15*,nt,nt,29,nt
O=C(NCc1cccs1)Nc1cccs1,-1%,38*,1%,2%[1.46 µM],33*,16%
CCN(CC)CCN(Cc1cc2cc(C)cc(C)c2[nH]c1=O)C(=S)NCc1ccco1,-25%,-3,-1%,-20%,-9,?
Cc1ccc(SCC(=O)Nc2ccc(-c3nnc(-c4ccco4)o3)cc2)cc1,?,16*,?,nt,43*,?
C/C(=N\NC(=O)c1c(C)nc2ccccn12)c1ccco1,-10%,32*,0%,i,42*,16%[46.1 µM]
CCOc1ccc(CNC(=O)Cn2ccc3cc(S(=O)(=O)N4CCCCCC4)ccc32)cc1,-13%,14,-19%[46.1 µM],-14%,14,nt
COc1cc(NC(=O)C23CC4CC(C2)CC(n2cnc([N+](=O)[O-])n2)(C4)C3)cc(OC)c1,-12%,-2,-11%,-13%,-5,2.5µM*
Cc1cc(C)c(OCC(=O)Nc2nnn(C)n2)c(Br)c1,-10%,-3,-6%,-17%,2,3%[46.1 µM]
O=C(NCCCc1ccccc1)c1cccs1,nt,34*,22%,nt,55*,?
Cc1ccccc1N1CCN(S(=O)(=O)C[C@]23CCC(CC2NC(=O)[C@@H](N)CCS(C)(=O)=O)C3(C)C)CC1 (stereo not given in full),-16%,nt,nt,-4%,nt,?
O=C(CN1C(=O)CSc2ccc(S(=O)(=O)N3CCCC3)cc21)NCc1ccccc1Cl,-2%,nt,-9%[46.1 µM],-5%,nt,nt
Cc1cccc(Cn2nc(C(C)(C)C)cc2C(=O)N2CCOCC2)c1,nt,-1,nt,nt,-18,-6%
NCc1ccc(-c2nc(-c3ccc(Cl)c(O)c3)c(-c3ccncc3)[nH]2)cc1,nt,nt,-19%,nt,nt,nt
CC(C)(C)OC(=O)N1CCCC(C(=O)Nc2cccc(C(=O)NC3CC3)c2)C1 (stereo not given),-2%,nt,-8%[46.1 µM],9%,nt,nt
CCCC/C(O)=C1\C(=O)CC(C)(C)CC1=Nc1ccc(N)cc1,-14%,-3,-3%,-21%,2,16%[46.1 µM]
COc1ccc(/C=C(/CC(=O)NCc2ccc(Cl)cc2)c2nc3ccccc3s2)cc1,-15%,19*,?,?,19,-6%
SMILES,VACV Venus inh,Cycloheximide cs,LASV entry inh,VACV mCherry inh,Shiga inhibitor,Marburg entry inh
O=C(Nc1ccc2c(c1)OCCO2)c1cccs1,nt,55*,-21%,nt,47*,?
O=C(N/N=C/c1ccccc1)c1ccc(OCc2ccccc2)cc1,?,4,nt,-13%,2,nt
O=C(NCCc1ccccn1)c1ccc(OC2CCN(Cc3ccccn3)CC2)cc1,nt,83*,nt,nt,64*,nt
Nc1nccc(-c2ccc(-n3cccc3)cc2)n1,-10%,23*,12%[46.1 µM],-5%,53*,2%[46.1 µM]
O=C(NCc1ccco1)c1ccc([N+](=O)[O-])o1,-16%,12*,-13%,-18%,50,3%[46.1 µM]
Cc1ccc(Cl)cc1N(CC(=O)NCc1ccccc1)S(C)(=O)=O,nt,2,nt,nt,-4,nt
O=C(Nc1ccc(N2CCCC2)cc1)c1cccc(F)c1,nt,54*,?,nt,145*,?

# Assay outcomes (PubChem)
